Screening results (PubChem)
Hits are enriched below; roughly 14% of the tested compounds scored in any of these assays.
LASV entry inh – qHTS for Inhibitors of binding or entry into cells for Lassa Virus; Lassa virus pseudotype entry inhibition, cell reporter; 300,000 tested, 1.2% active; Potency, µM (highest dose often 37.9 µM), without a hit: at the highest dose activity change, negative = inhibition, hits mostly inhibitors; calls by dose curve; tested in HEK293 cells; further: potency means the concentration at half of the fitted maximal effect; nearly all actives have a fitted effect of over 50% in size
Pf growth 48h – Primary qHTS for delayed death inhibitors of the malarial parasite plastid, 48 hour incubation. P. falciparum luciferase growth in erythrocytes, 48 h. Potency, µM (highest dose often 28.7 µM), inactives show at the highest dose activity change, negative = inhibition, actives largely listed as inhibitors. 310,000 tested, 5.9% active. AID 504832, 2011; further: potency means the concentration at half of the fitted maximal effect
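Cell-based growth assay: transgenic P. falciparum expressing firefly luciferase, cultured in red cells within RPMI 1640 containing 0.5% w/v Albumax, 24 mM bicarbonate and gentamycin. A drop in luciferase activity indicates inhibition.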
Pf growth 96h – Primary qHTS for delayed death inhibitors of the malarial parasite plastid, 96 hour incubation | P. falciparum luciferase reporter growth, 96 h | Potency, µM (series often up to 28.7 µM), without a hit: top-dose activity change, negative = inhibition, hits mostly inhibitors | 320,000 tested, 6.9% active; further: potency means the concentration at half of the fitted maximal effect
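Luminescence readout: decreased luciferase signal marks inhibited growth of reporter-expressing P. falciparum in infected red cells (2% hematocrit, 0.05% parasitemia final), exposed to compound two generations (96 h, 37 C, 5% CO2).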
Marburg entry inh – qHTS for inhibitors of binding or entry into cells for Marburg Virus; AID 540276, 2011; Potency, µM (doses to about 37.8 µM), for the others: at the highest dose activity change, negative = inhibition, most hits filed as inhibitors; 300,000 tested, 1.8% active; Marburg virus pseudotyped entry inhibition, cell reporter; calls by dose curve; tested in HEK293 cells; further: potency means the concentration at half of the fitted maximal effect
HCMV antiviral – qHTS Assay for inhibitors of the human cytomegalovirus (HCMV) | HFF cells, HCMV-luciferase reporter, 72 h; hits give low values | 410,000 tested, 4.5% active | activity change, negative = inhibition, % at 57.5 µM; in the data active means activity change below about -60%; inconclusive means no clear call, values can overlap the other calls; inactive means above about -39%
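Human foreskin fibroblasts infected with luciferase-reporter HCMV at MOI 1 PFU/cell, compounds at two doses. Luciferase measured 72 h post infection; normalized to buffer-only basal and Salinomycin (10uM) controls.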
HCV inh – qHTS Assay for Inhibitors of Hepatitis C Virus (HCV) | Huh7.5.1 HCVcc-Cre infection, luciferase reporter, 44 h | Potency, µM (series often up to 41.8 µM), without a hit: at the top dose activity change, negative = inhibition, usual class: inhibitors | 340,000 tested, 3.4% active | AID 651820, 2012; further: potency means the concentration at half of the fitted maximal effect
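Cells seeded at 1,000/well and cultured 4 h, then compounds added followed by HCVcc-Cre virus (~0.5 moi). After 44 h further culture, luciferase substrate was added, plates held 15 min at room temperature, and luminescence read for 15 sec.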
* marks the source's active call; other numbers are inactive results; i = inactive; ? = inconclusive; / = not tested or not shown; [ ] = remark or other dose. Unless noted, the call rests on the fitted dose curve; in most records, active means well fitted inhibition curve with a large enough effect; inconclusive means small, poorly fitted or top-dose-only effect, or another doubt; inactive means no such curve, though single readings can be large or run the other way. On the % scale 0 is the no-effect control and ±100 the full control effect.

SMILES | LASV entry inh | Pf growth 48h | Pf growth 96h | Marburg entry inh | HCMV antiviral | HCV inh
O=C(Nc1ccc([N+](=O)[O-])cc1)c1cc(-c2ccccn2)nc2c(Cl)cccc12 | -20.6% | 18.5% | 14.7µM* | -25.6% | -31.8 | ?
CC(=O)c1cccc(Nc2cc(C)nc3ccccc23)c1 | / | 17.6% | -26.7% | / | 8.8 | ?
CC[N+]1(C)CCC(=C2c3ccccc3CC(=O)c3sccc32)CC1 (stereo not drawn) | 27.7% | ? | 11.7µM* | 24.2% | -23.3 | 1.4%
COc1ccccc1NC(=O)CSc1ccc(-c2ccc(-n3ccnc3)cc2)nn1 | -9.9% | 11.7µM* | ? | -16.7% | -21.5 | ?
CCc1nnc(SCc2nc(-c3ccccc3F)oc2C)c2cc3sccc3n12 | 20.1%[46.1 µM] | / | / | / | 13.2 | /
Clc1ccc(-c2csc(N3CCOCC3)n2)cc1 | ? | i | i | ? | 0.4 | -9.0%
COc1ccc2c(c1OC)C[N+]1([O-])CCc3cc4c(cc3C1C2)OCO4 (stereo not drawn) | / | ? | 4.15µM* | / | -8.7 | 7.7%
Fc1ccc(C2CC(c3cccs3)=NN2c2ccccc2)cc1 (stereo not drawn) | ? | ? | -8.7% | ? | -21.3 | ?
COc1ccccc1N1CCN(C(=O)c2sc3nc(C)nc(N4CCN(c5ccccn5)CC4)c3c2C)CC1 | ? | ? | 33.0% | ? | 16.4 | ?
CNc1nnc(-c2cc3cc(Cl)ccc3oc2=O)s1 | ? | / | 26.5% | 0.6% | 71.4 | 12.3%
COc1ccccc1CNC(=O)c1cc(C)nc2ccccc12 | -10.1% | ? | -28.3% | 3.1%[46.1 µM] | -1.5 | ?
CCN(CC)C(=O)c1nn(-c2ccccc2)c2c1C1CCC2(C)C1(C)C (stereo not drawn) | ? | ? | ? | ? | -94.8* | 12.6µM*
CC(C)N1CCc2c(sc(NC(=O)c3ccc([N+](=O)[O-])o3)c2C(N)=O)C1 | / | 13.1µM* | 4.65µM* | / | -98.0* | /
COc1cccc(N2CCN(C(=O)c3ccc(CS(=O)c4ccc(C)cc4)o3)CC2)c1 (stereo not drawn) | ? | -10.3% | ? | ? | ? | -3.4%
COc1cc(NC(=O)c2c3c(nc4ccccc24)CCC3)cc(OC)c1 | -3.8% | -21.3% | ? | ? | -101.9* | -6.7%
Cc1ccc2cc(CN(CCCO)S(=O)(=O)c3cccc4nsnc34)c(=O)[nH]c2c1 | ? | / | 4.15µM* | -3.3% | 51.0 | 10.9%
Cn1nc(C(F)(F)F)c(/C=N/OC(=O)c2ccccc2Cl)c1SCc1ccc(Cl)cc1 | ? | 11.3% | -9.3% | ? | ? | ?
CCOC(=O)N1CCC(NC(=O)C2CCN(C(=O)c3cc4oc(C)cc4n3Cc3c(F)cccc3Cl)CC2)CC1 | / | ? | 42.3% | / | -1.5 | -17.0%
COc1ccc(CCNC(=O)C2CC(=O)N(c3ccc(C(C)(C)C)cc3)C2)cc1OC (stereo not drawn) | / | ? | -3.1% | / | -93.7* | -27.8%
CCC(CO)NCc1cc(OC)c(OCC(=O)NCCc2ccccc2)cc1Br (stereo not drawn) | 5.2% | ? | 4.15µM* | 0.6% | -21.6 | ?
CCCCCCCn1c(=O)c(C(=O)OC)c(N)c2ccccc21 | ? | ? | ? | ? | -89.3* | ?
CCOC(=O)c1nnn2c1nc(Nc1cccc(C(F)(F)F)c1)c1ccccc12 | 21.5% | ? | ? | ? | -74.3* | -3.1%
Cc1cc2nnn(-c3nnc(-c4ccccc4)c4ccccc34)c2cc1C | 6.6% | ? | 8.28µM* | 18.8% | -14.3 | -4.6%
O=C(CCN1CCCCCC1)c1ccccc1 | 10.5% | 24.4% | ? | -21.0% | 40.1 | 7.8%
CCOC(=O)c1c(C)[nH]c(C)c1S(=O)(=O)N(C)CC(=O)Nc1ccc(C)cc1C | -15.9%[46.1 µM] | / | / | / | -9.0 | /
SMILES | LASV entry inh | Pf growth 48h | Pf growth 96h | Marburg entry inh | HCMV antiviral | HCV inh
Fc1ccccc1CNc1ncnc2sccc12 | -28.1%[46.1 µM] | 6.9% | 23.0% | ? | -14.5 | 2.24µM*
CC(C)(C)c1ccc(C(=O)N2CCN(Cc3cc(=O)n4nc(-c5ccccc5F)sc4n3)CC2)cc1 | -1.8%[46.1 µM] | / | / | / | 4.4 | /
CCc1ccc(/C=C2\SC(=S)N(CCCC(=O)N(CCO)c3ccccc3)C2=O)cc1 | / | / | / | / | -97.7* | /
CNC(=O)[C@H]1O[C@@H](n2cnc3c(N)ncnc32)[C@H](O)[C@H]1O | / | / | / | 35.4% | / | /
Cc1ccc(NC(=O)c2cc(S(=O)(=O)N3CCc4ccccc43)cn2C)cc1 | / | ? | ? | / | -16.3 | ?
CCc1nc2c(OCCOc3ccc(F)cc3)cccn2c1N(C)C(=O)c1ccc(C)cc1 | / | / | / | / | -0.8 | /
CCc1cccc(NS(=O)(=O)c2ccc3c(c2)CC(C)N3C(=O)C2CC2)c1 (stereo not drawn) | -23.8%[46.1 µM] | / | / | / | -79.6* | /
Cc1cc(Cn2nc(C(=O)NCc3cccc(Br)c3)cc2-c2ccccc2)on1 | / | ? | ? | / | 33.1 | -43.6%
Cc1onc(-c2c(Cl)cccc2Cl)c1C(=O)N1CCc2ccccc2C1 | -21.8% | 10.4µM* | 7.38µM* | ? | 1.4 | 32.0%
COC(=O)c1ccc2c(c1)C(C)(C)C(/C=C/c1ccccc1O)=[N+]2C | ? | ? | ? | ? | -104.1* | 7.94µM*
CCCCC(CC)C(=O)Nc1cc(C(=O)NCc2ccc(C)cc2)ccc1N1CCC2(CC1)CC(c1ccccc1)=NO2 (stereo not drawn) | / | 3.29µM* | 2.08µM* | / | 21.7 | -7.6%
CCCCN(CC)C(=O)c1cc2c(=O)n3cccc(C)c3nc2n1C | -18.6%[46.1 µM] | / | / | / | ? | /
